What was measured:
Assay in all cases: log2 ratio of Biotin-Ahx-Ub-VS probe labelling (fragment/DMSO); higher = less target engagement (more negative = stronger competition), active = hit call of the paper (q ≤ 0.05, log2 ratio ≤ -1)
Details in all cases: compound concentration: 200 uM; treatment time: 3 h
[1] = molecular target: T1, OTUD6B (UniProt Q8N6M0)
T1 sequence (whole entry): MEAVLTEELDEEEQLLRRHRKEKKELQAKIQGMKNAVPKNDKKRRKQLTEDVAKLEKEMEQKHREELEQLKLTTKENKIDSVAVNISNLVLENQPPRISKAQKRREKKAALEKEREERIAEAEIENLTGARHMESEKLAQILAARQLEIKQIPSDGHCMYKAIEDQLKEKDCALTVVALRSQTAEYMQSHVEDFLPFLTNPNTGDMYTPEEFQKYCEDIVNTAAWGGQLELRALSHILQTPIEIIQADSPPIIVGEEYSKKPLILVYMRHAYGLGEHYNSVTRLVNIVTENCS
Procedure, shortened: (§1)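 Lysate from HEK293T cells, 495 µg per sample in Tris/CHAPS/IGEPAL buffer with protease inhibitors, was treated for 3 h in triplicate with fragment at 200 µM or vehicle. Biotin-Ahx-Ub-VS was next added at 0.5 µM final for 1 h. The labelled DUBs were enriched with NeutrAvidin, digested with LysC and trypsin, and run by diaPASEF LC-MS/MS, with values given as average log2 fragment/vehicle ratios by unpaired t-test on global-median-normalised Spectronaut quantities of proteins with ≥2 unique peptides.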

[2] = molecular target: T2, OTUD7B (UniProt Q6GQQ9)
T2 sequence (whole entry): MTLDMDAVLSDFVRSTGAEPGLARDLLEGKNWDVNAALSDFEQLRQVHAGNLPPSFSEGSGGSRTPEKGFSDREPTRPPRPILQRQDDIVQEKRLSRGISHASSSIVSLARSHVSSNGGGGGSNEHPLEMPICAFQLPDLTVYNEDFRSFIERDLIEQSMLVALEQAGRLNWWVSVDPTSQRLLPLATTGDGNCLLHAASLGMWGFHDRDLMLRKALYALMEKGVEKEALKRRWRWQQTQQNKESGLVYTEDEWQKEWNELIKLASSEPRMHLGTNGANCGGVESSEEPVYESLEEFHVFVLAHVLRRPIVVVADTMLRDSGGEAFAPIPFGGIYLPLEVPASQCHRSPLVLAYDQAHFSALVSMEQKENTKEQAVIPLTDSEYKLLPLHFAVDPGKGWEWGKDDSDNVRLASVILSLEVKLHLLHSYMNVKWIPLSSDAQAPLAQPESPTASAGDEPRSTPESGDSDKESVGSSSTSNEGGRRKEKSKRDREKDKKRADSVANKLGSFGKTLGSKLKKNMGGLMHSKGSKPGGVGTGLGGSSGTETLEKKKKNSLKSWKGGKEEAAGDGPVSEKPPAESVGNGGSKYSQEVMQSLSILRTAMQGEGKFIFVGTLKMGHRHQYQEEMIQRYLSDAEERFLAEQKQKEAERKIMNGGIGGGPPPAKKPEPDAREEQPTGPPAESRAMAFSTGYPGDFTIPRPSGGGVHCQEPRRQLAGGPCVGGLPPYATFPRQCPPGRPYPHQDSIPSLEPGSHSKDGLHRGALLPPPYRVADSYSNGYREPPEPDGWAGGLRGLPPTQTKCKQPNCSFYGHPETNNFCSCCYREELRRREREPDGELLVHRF
Procedure, shortened: as §1

[3] = molecular target: PRPF8 (UniProt Q6P2Q9)
Procedure, shortened: as §1

[4] = molecular target: T3, PSMD7 (UniProt P51665)
T3 sequence (whole entry): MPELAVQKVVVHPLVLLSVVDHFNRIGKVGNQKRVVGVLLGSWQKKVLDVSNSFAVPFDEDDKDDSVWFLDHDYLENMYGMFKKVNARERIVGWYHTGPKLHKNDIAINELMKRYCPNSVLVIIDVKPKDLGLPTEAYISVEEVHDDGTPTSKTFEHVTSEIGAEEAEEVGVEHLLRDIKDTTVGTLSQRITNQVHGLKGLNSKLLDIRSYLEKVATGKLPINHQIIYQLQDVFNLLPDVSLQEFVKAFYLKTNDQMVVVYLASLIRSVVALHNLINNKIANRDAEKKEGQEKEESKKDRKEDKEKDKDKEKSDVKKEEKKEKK
Procedure, shortened: as §1

[5] = molecular target: UCHL1 (UniProt P09936)
Procedure, shortened: as §1

[6] = molecular target: T4, UCHL3 (UniProt P15374)
T4 sequence (whole entry): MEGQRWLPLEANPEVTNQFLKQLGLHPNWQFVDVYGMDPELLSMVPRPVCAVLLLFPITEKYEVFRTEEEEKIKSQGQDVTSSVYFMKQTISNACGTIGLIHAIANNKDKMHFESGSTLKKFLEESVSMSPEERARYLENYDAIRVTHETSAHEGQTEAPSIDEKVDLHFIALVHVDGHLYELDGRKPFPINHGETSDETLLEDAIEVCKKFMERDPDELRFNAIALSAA
Procedure, shortened: as §1

[7] = molecular target: T5, UCHL5 (UniProt Q9Y5K5)
T5 sequence (whole entry): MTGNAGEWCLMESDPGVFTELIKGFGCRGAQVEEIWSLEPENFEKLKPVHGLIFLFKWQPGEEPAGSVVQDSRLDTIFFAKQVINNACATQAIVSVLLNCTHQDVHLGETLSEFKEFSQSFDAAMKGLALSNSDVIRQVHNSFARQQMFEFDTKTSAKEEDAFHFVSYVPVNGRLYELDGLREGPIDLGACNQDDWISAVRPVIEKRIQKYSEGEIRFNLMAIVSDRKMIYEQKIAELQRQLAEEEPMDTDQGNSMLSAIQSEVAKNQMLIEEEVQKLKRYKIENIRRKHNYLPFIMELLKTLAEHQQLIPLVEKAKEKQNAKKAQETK
Procedure, shortened: as §1

[8] = molecular target: USP10 (UniProt Q14694)
Procedure, shortened: as §1

[9] = molecular target: T6, USP15 (UniProt Q9Y4E8)
T6 sequence (whole entry): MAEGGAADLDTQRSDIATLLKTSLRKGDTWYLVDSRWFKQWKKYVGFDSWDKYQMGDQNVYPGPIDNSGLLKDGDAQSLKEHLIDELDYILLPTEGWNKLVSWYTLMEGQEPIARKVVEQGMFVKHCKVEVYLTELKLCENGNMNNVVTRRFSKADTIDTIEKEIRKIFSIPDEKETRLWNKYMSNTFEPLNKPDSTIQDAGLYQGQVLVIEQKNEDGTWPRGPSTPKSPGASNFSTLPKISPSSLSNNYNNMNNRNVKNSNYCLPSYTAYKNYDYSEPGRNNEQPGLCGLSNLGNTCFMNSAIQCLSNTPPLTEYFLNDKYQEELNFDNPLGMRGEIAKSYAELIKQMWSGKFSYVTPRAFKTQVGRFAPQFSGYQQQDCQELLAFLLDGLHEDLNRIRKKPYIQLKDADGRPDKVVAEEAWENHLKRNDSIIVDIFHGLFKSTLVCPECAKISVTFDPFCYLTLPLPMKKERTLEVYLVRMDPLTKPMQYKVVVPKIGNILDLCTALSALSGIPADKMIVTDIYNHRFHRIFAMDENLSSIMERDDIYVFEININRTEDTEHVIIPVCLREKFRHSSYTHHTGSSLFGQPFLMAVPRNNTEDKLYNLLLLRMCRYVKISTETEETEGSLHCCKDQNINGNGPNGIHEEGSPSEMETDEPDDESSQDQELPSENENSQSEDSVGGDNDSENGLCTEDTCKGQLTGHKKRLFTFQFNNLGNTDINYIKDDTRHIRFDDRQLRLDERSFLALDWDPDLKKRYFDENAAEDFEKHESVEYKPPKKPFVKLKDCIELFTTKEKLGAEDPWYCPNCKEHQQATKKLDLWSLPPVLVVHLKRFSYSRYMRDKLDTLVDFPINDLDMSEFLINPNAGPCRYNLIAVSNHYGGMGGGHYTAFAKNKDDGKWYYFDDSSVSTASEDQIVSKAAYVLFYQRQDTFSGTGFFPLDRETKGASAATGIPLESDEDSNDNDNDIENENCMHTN
Procedure, shortened: as §1

[10] = molecular target: USP16 (UniProt Q9Y5T5)
Procedure, shortened: as §1

Measured: log2 ratio of Biotin-Ahx-Ub-VS probe labelling

Chain of USP16 (Q9Y5T5 whole entry, looked up): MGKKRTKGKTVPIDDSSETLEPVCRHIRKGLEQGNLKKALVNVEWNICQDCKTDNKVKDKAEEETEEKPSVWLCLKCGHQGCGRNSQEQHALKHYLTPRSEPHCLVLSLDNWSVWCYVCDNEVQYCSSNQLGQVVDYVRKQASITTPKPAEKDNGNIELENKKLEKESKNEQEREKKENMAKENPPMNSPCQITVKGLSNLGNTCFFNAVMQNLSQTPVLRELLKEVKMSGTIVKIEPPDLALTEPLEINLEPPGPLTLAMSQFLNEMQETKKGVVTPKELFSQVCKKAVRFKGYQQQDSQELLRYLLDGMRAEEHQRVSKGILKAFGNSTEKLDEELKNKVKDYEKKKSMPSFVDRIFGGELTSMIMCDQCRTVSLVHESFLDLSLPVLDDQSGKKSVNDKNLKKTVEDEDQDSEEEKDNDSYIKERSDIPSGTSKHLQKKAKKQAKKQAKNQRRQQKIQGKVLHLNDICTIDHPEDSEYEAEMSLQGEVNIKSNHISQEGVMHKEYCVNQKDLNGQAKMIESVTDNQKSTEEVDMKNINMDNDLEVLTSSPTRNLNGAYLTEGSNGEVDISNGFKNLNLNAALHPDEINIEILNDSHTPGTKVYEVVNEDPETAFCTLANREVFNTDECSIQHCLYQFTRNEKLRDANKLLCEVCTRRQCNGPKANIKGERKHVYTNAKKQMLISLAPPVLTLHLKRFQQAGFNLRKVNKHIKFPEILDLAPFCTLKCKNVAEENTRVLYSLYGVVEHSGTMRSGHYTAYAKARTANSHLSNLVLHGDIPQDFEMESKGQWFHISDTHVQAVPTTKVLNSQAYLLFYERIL
Chain of UCHL1 (P09936 whole entry, looked up): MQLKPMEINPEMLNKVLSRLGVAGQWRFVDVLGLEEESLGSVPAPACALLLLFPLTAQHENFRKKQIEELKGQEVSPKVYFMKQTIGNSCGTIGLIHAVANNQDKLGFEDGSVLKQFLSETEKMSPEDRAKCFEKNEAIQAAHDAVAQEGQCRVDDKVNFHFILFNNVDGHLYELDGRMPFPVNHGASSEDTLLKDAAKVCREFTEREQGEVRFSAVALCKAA
Chain of USP10 (Q14694 whole entry): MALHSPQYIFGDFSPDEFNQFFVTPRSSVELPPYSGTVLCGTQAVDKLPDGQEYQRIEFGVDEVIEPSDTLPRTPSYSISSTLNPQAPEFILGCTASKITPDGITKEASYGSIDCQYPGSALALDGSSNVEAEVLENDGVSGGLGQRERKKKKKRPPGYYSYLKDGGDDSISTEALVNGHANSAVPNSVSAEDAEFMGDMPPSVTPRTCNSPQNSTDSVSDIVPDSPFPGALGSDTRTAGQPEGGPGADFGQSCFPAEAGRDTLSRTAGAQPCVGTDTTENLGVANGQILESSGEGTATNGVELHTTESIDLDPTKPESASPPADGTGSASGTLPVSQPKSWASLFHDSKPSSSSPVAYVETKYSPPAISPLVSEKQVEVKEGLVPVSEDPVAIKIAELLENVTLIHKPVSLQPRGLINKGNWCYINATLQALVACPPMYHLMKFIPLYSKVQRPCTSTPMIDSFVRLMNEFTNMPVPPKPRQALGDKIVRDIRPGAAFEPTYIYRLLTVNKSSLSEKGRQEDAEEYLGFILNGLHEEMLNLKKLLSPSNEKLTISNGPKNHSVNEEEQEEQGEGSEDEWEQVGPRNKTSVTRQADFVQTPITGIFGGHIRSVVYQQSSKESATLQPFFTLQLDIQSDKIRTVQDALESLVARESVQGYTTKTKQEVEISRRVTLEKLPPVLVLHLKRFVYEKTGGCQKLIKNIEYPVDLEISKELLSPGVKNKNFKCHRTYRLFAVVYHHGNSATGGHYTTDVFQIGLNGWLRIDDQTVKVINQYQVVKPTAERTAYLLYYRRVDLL

Cc1cccc(C)c1NC(=O)CCl
inactive: [1] -0.307 | [2] -0.52 | [3] -0.0544 | [4] -0.245 | [6] 0.0922 | [7] -0.309 | [8] -0.108 | [9] -0.203 | [10] -0.0305
active: [5] -1.48
